The source of these data is PubChem BioAssay.

Each structure is given as a SMILES string. Activity calls are given as the source filed them.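 How the source made its calls, unless noted: active means visually confirmed hit in the image check and inhibition above 20%; inconclusive means visually confirmed hit but inhibition not above 20%; inactive means no visual hit in the image check.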

Experiment [1] can be described thus: inhibitors of TNFa-induced NFkB p65 translocation, primary screen, imaging, HUVEC, MLSMR starter and 10KST1 sets (AID 438;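 active means inhibition above 20% together with a positive visual image hit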;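 further: compound added about 3h40 before a 20 min TNFalpha stimulation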;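 on inhibition: signal is the nuclear over cytoplasmic p65 intensity ratio per well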). The following applies: HUVEC TNFa-induced p65 nuclear translocation; cell count: measured here: nuclei count (cytotoxicity indicator), at 2.08 µM; inhibition: at 2 µM, stronger effect = higher value, 0% TNFa-plus-vehicle, 100% no-TNFa wells.
A short description of experiment [2]: inhibitors of mutant huntingtin aggregation, primary screen, imaging, exon1htt(103Q)mCFP cells, high-content imaging (AID 483;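 active means visual image review flags a hit and inhibition of aggregation exceeds 20%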;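 further: compound exposure lasted 3 days before fixation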;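 on nuclei count: percent of the per-plate median nuclei count of sample wells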). To be noted: exon1htt(103Q)mCFP cell line, aggregate imaging, at 2 µM; inhibition of aggregation: stronger effect = higher value; nuclei count: measured here: cell count, toxicity.
Experiment [3] can be described thus: inhibitors of E-selectin induction by TNFa, primary screen, imaging, HUVEC, immunofluorescence, MLSMR starter and 10KST1 sets (AID 487).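 On inhibition: signal is fraction of cell area covered by stained E-selectin grains.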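 On nuclei count: 100% = median nuclei count of all wells on the same plate.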 The following applies: HUVEC TNFalpha-induced E-selectin immunofluorescence imaging, at 2 µM; inhibition: stronger effect = higher value; nuclei count: measured here: cell number, toxicity.
Experiment [4] addresses Voltage-gated potassium channel subunit beta-2 (Rattus norvegicus) (UniProt P62483). Kind of experiment: KvBeta enzyme negative modulators, primary screen, biochemical, NADPH fluorescence (AID 622;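 active means fluorescence slope higher than the sample average by over 3 SD, cut at about -0.22 in these data, passing the limit was not always enough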;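 further: slope of raw intensity against log time taken from 70 to 1610 s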). To be noted: recombinant KvBeta, 4-cyanobenzaldehyde reduction, at 10 µM, stronger effect = higher value.
Experiment [5] has the same target. Nature of the experiment: KvBeta positive modulators, primary screen, biochemical, NADPH fluorescence (AID 623;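 active means NADPH fluorescence slope more negative than the mean of all samples by about 3 SD, 99.7% confidence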;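 further: fluorescence intensity change per second fitted from 20 to 320 s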). The following applies: Recombinant KvBeta, NADPH fluorescence decrease slope, 10 min; at 10 µM; stronger effect = lower value.
In experiment [6] the target is Alpha-2C adrenergic receptor (Homo sapiens) (UniProt P18825). Kind of experiment: modulators of alpha2C/GIRK thallium flux, primary screen, cell-based, HEK293 alpha2C/GIRK1/2 (AID 624;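 active means fluorescence slope after compound addition differing from the mean of all screened samples at 99.7% confidence, in either direction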;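 further: slope of fluorescence ratio to pre-addition baseline per second over 15 to 24 s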). The following applies: thallium flux BTC fluorescence, at 10 µM, actives lie on both sides.
Experiment [7] is described as follows: inhibitors of Sendai virus-induced IRF3 signaling, primary screen, TLR/RLR signaling modifier project, cell-based, Sendai virus stimulus, luciferase, 10K MLSCN set (AID 602276;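 active means inhibition at or above 50% at 10 µM; inactive means inhibition below 50%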;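 further: firefly luciferase from ISG56 promoter only with Renilla not read in this screen; 0% = Sendai virus plus DMSO and 100% = medium plus DMSO without virus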). To be noted: HEK293 RL24 IRF3 luciferase reporter, at 10 µM, stronger effect = higher value.
Experiment [8] can be described thus: inhibitors of poly I:C-induced TLR3 signaling, primary screen, cell-based, poly I:C stimulus, luciferase, 10K MLSCN set (AID 602277;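 active means inhibition of the reporter signal at or above 50%; inactive means inhibition below 50%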). To be noted: HEK293-TLR3 RL24 IRF3 luciferase reporter, at 10 µM, stronger effect = higher value. A general note: In a reporter assay the amount or activity of a reporter protein is the signal.

Alpha-2C adrenergic receptor (Homo sapiens), sequence (P18825 whole entry, looked up): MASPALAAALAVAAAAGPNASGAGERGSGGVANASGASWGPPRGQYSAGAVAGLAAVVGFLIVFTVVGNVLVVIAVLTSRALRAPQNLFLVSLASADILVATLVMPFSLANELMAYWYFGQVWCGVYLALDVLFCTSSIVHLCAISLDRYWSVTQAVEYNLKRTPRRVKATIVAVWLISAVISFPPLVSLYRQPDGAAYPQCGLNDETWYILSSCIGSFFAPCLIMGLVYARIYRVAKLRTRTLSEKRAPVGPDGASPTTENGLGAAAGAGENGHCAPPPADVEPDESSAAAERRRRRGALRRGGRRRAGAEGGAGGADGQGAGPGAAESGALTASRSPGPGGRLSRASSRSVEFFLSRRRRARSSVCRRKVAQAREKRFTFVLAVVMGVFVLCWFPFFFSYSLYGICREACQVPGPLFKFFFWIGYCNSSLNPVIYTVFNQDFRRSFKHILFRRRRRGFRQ
Voltage-gated potassium channel subunit beta-2 (Rattus norvegicus), sequence (P62483 whole entry, looked up): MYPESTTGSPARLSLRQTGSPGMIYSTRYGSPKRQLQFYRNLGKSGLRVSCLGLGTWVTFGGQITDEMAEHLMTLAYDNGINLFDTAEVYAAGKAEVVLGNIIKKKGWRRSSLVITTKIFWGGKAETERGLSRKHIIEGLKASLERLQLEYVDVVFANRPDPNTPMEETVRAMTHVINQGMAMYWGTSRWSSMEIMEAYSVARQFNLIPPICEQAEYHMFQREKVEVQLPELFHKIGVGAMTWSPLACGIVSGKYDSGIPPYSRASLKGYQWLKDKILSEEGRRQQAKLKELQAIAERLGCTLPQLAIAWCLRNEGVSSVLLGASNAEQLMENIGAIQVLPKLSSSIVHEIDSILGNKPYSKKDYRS

On to `O=C(CC1Oc2ccc(Cl)cc2NC1=O)NC1CCCCCC1` (centres undefined), for which the cell count in experiment [1] amounted to 615. Besides, the inhibition (as a rule, the change of the read-out against control, counted positive when it falls) is -4.3% (inactive) in experiment [1], 0.7% (inactive) in experiment [3], 8.85% (inactive) in experiment [7] and 6.03% (inactive) in experiment [8]. Besides, the inhibition of aggregation in experiment [2] is 19.5% (inactive). The results for the nuclei count in experiment [2] and in experiment [3] were 51.7% and 100%, respectively. Moreover, the fluorescence slope in experiment [4] is -0.544 (inactive). The NADPH fluorescence slope in experiment [5] was -3.7e-05 (inactive). Besides, in experiment [6], the slope is 0.00511 (inactive).
Consider `Cc1nnc(SCC(=O)Nc2sc3c(c2C#N)CCCC3)[nH]c1=O`, for which the cell count in experiment [1] amounted to 368. Besides, the inhibition in experiment [1] is 2.8% (inactive); in experiment [3], -31.8% (inactive); in experiment [7], 8.57% (inactive); in experiment [8], 39.4% (inactive). Further, in experiment [2], the inhibition of aggregation was -12.9% (inactive). Moreover, the nuclei count came to 114% in experiment [2] and 108% in experiment [3]. The fluorescence slope in experiment [4] is -0.441 (inactive). For the same molecule, in experiment [5], the NADPH fluorescence slope is 1.2e-05 (inactive). Also, in experiment [6], the slope is 0.00274 (inactive).
Consider `CCOC(=O)CSc1nnc(Cn2nnc(-c3ccccc3)n2)n1CC`, for which the cell count in experiment [1] was 415. For the same molecule, the inhibition is -0.8% (inactive) in experiment [1], -34.4% (inactive) in experiment [3], 15.9% (inactive) in experiment [7] and 21.4% (inactive) in experiment [8]. The inhibition of aggregation in experiment [2] is 5.4% (inactive). Moreover, the nuclei count in experiment [2] came to 109%; in experiment [3] it was 164%. Besides, the fluorescence slope in experiment [4] was -0.402 (inactive). In addition, in experiment [5], the NADPH fluorescence slope was 2.4e-05 (inactive). Also, the slope in experiment [6] was 0.006 (inactive).
As for `CC/C(O)=C(/C#N)c1nnc2n1CCCCC2`, in experiment [1], the cell count is 446. For the same molecule, the inhibition was 3.6% (inactive) in experiment [1], 47.8% (inactive) in experiment [3], 7.71% (inactive) in experiment [7] and 11.5% (inactive) in experiment [8]. For the same molecule, the inhibition of aggregation in experiment [2] is -9.6% (inactive). For the same molecule, the nuclei count in experiment [2] turned out to be 115%; in experiment [3] it was 86.1%. In addition, the fluorescence slope in experiment [4] was -0.608 (inactive). Moreover, the NADPH fluorescence slope in experiment [5] is -2e-05 (inactive). In experiment [6], the slope was 0.00604 (inactive).
`CN(C)C(=O)N1CCC(C(=O)NC2CCCCCCC2)CC1`: the cell count in experiment [1] was determined as 545. Further, the inhibition in experiment [1] is 7.4% (inactive); in experiment [3], -48.1% (inactive); in experiment [7], 13% (inactive); in experiment [8], 18.9% (inactive). Further, in experiment [2], the inhibition of aggregation was 36.8% (active). The nuclei count turned out to be 49.6% in experiment [2] and 106% in experiment [3]. Further, the fluorescence slope in experiment [4] is -0.381 (inactive). Further, the NADPH fluorescence slope in experiment [5] was -2.2e-05 (inactive). In experiment [6], the slope is 0.00533 (inactive).
For the molecule `Cc1ccc(-c2nc(CS(=O)CC(=O)NCCN(CC(C)C)CC(C)C)c(C)o2)cc1` (centres undefined), the cell count in experiment [1] turned out to be 716. Besides, the inhibition in experiment [1] was -7.2% (inactive); in experiment [3] it was -18% (inactive); in experiment [7] it was 21.1% (inactive); in experiment [8] it was 30.9% (inactive). In experiment [2], the inhibition of aggregation is 21.6% (inactive). The results for the nuclei count in experiment [2] and in experiment [3] were 134% and 112%, respectively. In experiment [4], the fluorescence slope is -0.538 (inactive). Moreover, the NADPH fluorescence slope in experiment [5] is -2.2e-05 (inactive). In addition, the slope in experiment [6] was 0.00425 (inactive).
Turning to `O=C(NCc1ccco1)c1cccn2c(=O)c3sccc3nc12`, the cell count in experiment [1] amounted to 452. Moreover, the inhibition in experiment [1] was -1.9% (inactive); in experiment [3], 19.6% (inactive); in experiment [7], -2.36% (inactive); in experiment [8], -2.82% (inactive). Besides, the inhibition of aggregation in experiment [2] is -0.8% (inactive). The nuclei count in experiment [2] is 96%; in experiment [3], 101%. Besides, in experiment [4], the fluorescence slope was -0.112 (inactive). In experiment [5], the NADPH fluorescence slope is -7.3e-06 (inactive). In addition, the slope in experiment [6] was 0.00303 (inactive).
For the molecule `O=C(Cn1cnc2ccccc2c1=O)NCCC(=O)N1CCN(c2ccccc2)CC1`, in experiment [1], the cell count is 383. The inhibition is -10.7% (inactive) in experiment [1], 12.8% (inactive) in experiment [3], 15.8% (inactive) in experiment [7] and 23.6% (inactive) in experiment [8]. Further, the inhibition of aggregation in experiment [2] is 8.8% (inactive). Besides, the nuclei count in experiment [2] was determined as 99.4%; in experiment [3], 95.3%. In addition, in experiment [4], the fluorescence slope was -0.405 (inactive). For the same molecule, the NADPH fluorescence slope in experiment [5] was -9.9e-05 (inactive). Further, the slope in experiment [6] is 0.0056 (inactive).
As for `C=CCOc1ccc(/C=N/n2cncn2)cc1OC`, the cell count in experiment [1] worked out at 517. Besides, the inhibition in experiment [1] is -8.8% (inactive); in experiment [3] it was -39.8% (inactive); in experiment [7], -10.2% (inactive); in experiment [8], 5.53% (inactive). Besides, the inhibition of aggregation in experiment [2] was 23.9% (inactive). Further, the nuclei count in experiment [2] is 76.3%; in experiment [3] it was 81.6%. The fluorescence slope in experiment [4] was -0.58 (inactive). For the same molecule, the NADPH fluorescence slope in experiment [5] is 2.1e-05 (inactive). For the same molecule, in experiment [6], the slope is 0.00496 (inactive).
As to `C=C(Cl)COc1ccc2c(C)cc(=O)oc2c1`, the cell count in experiment [1] is 319. Moreover, the inhibition is -6.8% (inactive) in experiment [1], -31.6% (inactive) in experiment [3], -24.5% (inactive) in experiment [7] and -67.7% (inactive) in experiment [8]. The inhibition of aggregation in experiment [2] is -0.8% (inactive). For the same molecule, the nuclei count in experiment [2] was 71.6%; in experiment [3], 101%. For the same molecule, the fluorescence slope in experiment [4] was -0.587 (inactive). Moreover, the NADPH fluorescence slope in experiment [5] is 3.6e-07 (inactive). In experiment [6], the slope is 0.00646 (inactive).
Turning to `CC(C)Cn1c(=O)c(C(=O)Nc2ccccc2S(N)(=O)=O)c(O)c2ccccc21`, in experiment [1], the cell count worked out at 740. The inhibition is -1% (inactive) in experiment [1], 60.6% (active) in experiment [3], -1.36% (inactive) in experiment [7] and -18.4% (inactive) in experiment [8]. In addition, the inhibition of aggregation in experiment [2] was -9.5% (inactive). Besides, the nuclei count in experiment [2] is 99.4%; in experiment [3], 92.3%. Moreover, the fluorescence slope in experiment [4] was -0.393 (inactive). The NADPH fluorescence slope in experiment [5] is -3.1e-05 (inactive). Further, the slope in experiment [6] is 0.00741 (inactive).
As for `O=C(Nc1ccc2c(c1)OCO2)C(c1ccc(Cl)cc1)N1CCN(C(=O)c2ccco2)CC1` (centres undefined), the cell count in experiment [1] came out at 359. Besides, the inhibition in experiment [1] was -2.1% (inactive); in experiment [3] it was -43.9% (inactive); in experiment [7], 20.6% (inactive); in experiment [8], 28.1% (inactive). Also, in experiment [2], the inhibition of aggregation was -23.2% (inactive). In addition, the nuclei count in experiment [2] stood at 102%; in experiment [3] it was 110%. Besides, in experiment [4], the fluorescence slope was -0.47 (inactive). In addition, in experiment [5], the NADPH fluorescence slope is -3.7e-05 (inactive). The slope in experiment [6] was 0.00661 (inactive).
`Cc1ccc(-c2ccc(=O)n(CCC(=O)NCCN3CCCCC3C)n2)cc1` (centres undefined): the cell count in experiment [1] was determined as 216. Besides, the inhibition in experiment [1] is 4.2% (inactive); in experiment [3] it was -4.1% (inactive); in experiment [7], 1.11% (inactive); in experiment [8], 2.82% (inactive). The inhibition of aggregation in experiment [2] is -7.7% (inactive). Moreover, the nuclei count in experiment [2] was found to be 86.5%; in experiment [3], 100%. Further, the fluorescence slope in experiment [4] was -0.442 (inactive). In experiment [5], the NADPH fluorescence slope is -2.5e-05 (inactive). Besides, in experiment [6], the slope is 0.00419 (inactive).
Take `COc1ccccc1N1CCN(C(=O)c2c(-c3c(Cl)cccc3Cl)noc2C)CC1`: in experiment [1], the cell count is 652. Besides, the inhibition is -11.7% (inactive) in experiment [1], -24.6% (inactive) in experiment [3], 18.3% (inactive) in experiment [7] and 38.3% (inactive) in experiment [8]. Also, in experiment [2], the inhibition of aggregation is 3.7% (inactive). Besides, the nuclei count in experiment [2] was 90.6%; in experiment [3], 110%. The fluorescence slope in experiment [4] was -0.377 (inactive). Further, the NADPH fluorescence slope in experiment [5] was -2.9e-05 (inactive). The slope in experiment [6] was 0.00504 (inactive).
